Our source for the activity change, negative = inhibition values is PubChem BioAssay AID1259421 (Broad Institute, 2018).

Values joined by “and” are separate entries in the source; they are usually repeats but may differ in a detail not shown here. Equal entries are not always repeated. About 610 (9.5%) of roughly 6,400 compounds were called active. Rule as the data show it: active = activity change below about -70%; inconclusive = no clear call, values can overlap the other calls; inactive = above that. The full list was thinned out, with actives kept by preference. The source holds several records for some structures; these can differ, active in one and inactive in another. Where a SMILES comes first, the peptide text is derived from it.

The nature of the experiment: Toxoplasma gondii ME49Luc growth in HeLa cells, luciferase, no IFN-y, primary screen (AID 1259421). The following applies: T. gondii ME49Luc in HeLa, 72 h, stronger effect = lower value, concentration not given here.
With `O=c1oc2cc(O)ccc2c2oc3cc(O)ccc3c12`, the activity change, negative = inhibition was 13.4% (inactive).

With `O=C(NCC(=O)N1CC[C@H](NC2CCC(O)(c3ccc(-c4ncccn4)cn3)CC2)C1)c1cccc(C(F)(F)F)c1` (stereo partly drawn), the activity change, negative = inhibition was 13.2% (inactive). The same measure for `COc1cc(/C=C/C(=O)N2CCN(CC(=O)NC(C)C)CC2)cc(OC)c1OC`: -0.924% (inactive); for `CNC(=O)c1ccc2cc([C@]3(O)CCn4cncc43)ccc2c1`: 9.56% (inactive); for `CC12CCC3c4ccc(O)cc4CCC3C1C[C@H](O)[C@@H]2O` (stereo partly drawn): -75.1% (active). The same measure for `OC(CCl)CN1CC[N+]2(CC1)CC[N+]1(CCN(CC(O)CCl)CC1)CC2` (stereo not drawn): 9.78% (inactive); for `O=C(O)[C@H](O)[C@@H](O)[C@H](O[C@@H]1O[C@H](CO)[C@H](O)[C@H](O)[C@H]1O)[C@H](O)CO`: 11.1% (inactive).

Consider `CC(C)(Oc1ccc(Cl)cc1)C(=O)N1CSCC1C(=O)O` (stereo not drawn), for which the activity change, negative = inhibition is 19% (inactive). On to `CCS(=O)(=O)N(C)[C@H]1c2cc(C#N)ccc2OC(C)(C)[C@@H]1O` (racemic), for which the activity change, negative = inhibition is 9.6% (inactive). The same measure for `O=C(c1ccc(F)cc1)C1CCN(CCCCc2ccccc2)CC1`: 3.6% (inactive) and 8.67% (inactive). `CC/C(=C(\c1ccccc1)c1ccc(OCCN(C)C)cc1)c1ccccc1`: the activity change, negative = inhibition was 13.1% (inactive) and -14.7% (inactive) and -6.44% (inactive). The same measure for `Cc1cc2c(C(C)C)c(O)c(O)c(C=O)c2c(O)c1-c1c(C)cc2c(C(C)C)c(O)c(O)c(C=O)c2c1O`: -70.8% (active) and -12.6% (inactive). The same measure for `O=C(OCC(O)CO)c1ccccc1Nc1ccnc2cc(Cl)ccc12` (stereo not drawn): 5.66% (inactive); for `CCC(=O)O[C@@]1(C(=O)CCl)[C@@H](C)C[C@H]2[C@@H]3C[C@H](F)C4=CC(=O)C=C[C@]4(C)[C@]3(F)[C@H](O)C[C@@]21C`: 6.07% (inactive).

For `CCOC(=O)[C@H]1O[C@@H]1C(=O)N[C@@H](CC(C)C)C(=O)NCCC(C)C`, the activity change, negative = inhibition is 12.9% (inactive) and 2.41% (inactive). The same measure for `CC(=O)O[C@@H]1C[C@H]2C(C)(C)C(=O)C=C[C@]2(C)[C@H]2CC[C@@]3(C)[C@H](c4ccoc4)OC(=O)[C@H]4O[C@]43[C@@]21C`: 26.1% (inactive); for `CC(C)Oc1ccc2c(=O)cc(-c3ccccc3)oc2c1`: 458% (inactive); for `COC(=O)[C@H](Cc1ccccc1)NC(=O)[C@@H](N)CC(=O)O` (H-Asp-Phe-OMe): 0.919% (inactive). The same measure for `O=C(O)CCCN1C(=O)c2cccc3cccc(c23)C1=O`: -5.26% (inactive).

Turning to `CCCC[P+](CCCC)(CCCC)Cc1ccc(NC(=O)[C@H](Cc2ccc3ccccc3c2)NC(=NC2CCCCC2)NC2CCCCC2)cc1`, the activity change, negative = inhibition was 27% (inactive). The same measure for `CC1(C)C(=O)NC2=C1C(=O)C(=O)c1ccccc12`: -90% (active); for `COc1cnc(-n2cnc(C)n2)c2[nH]cc(C(=O)C(=O)N3CCN(C(=O)c4ccccc4)CC3)c12`: 22.1% (inactive); for `C=C[C@@](C)(O)CCC1C(=C)CCC2[C@@](C)(CO)CCC[C@]12C` (stereo partly drawn): 13.4% (inactive). The same measure for `C#C[C@]1(O)CC[C@@H]2C3[C@H](C)CC4=C(CCC(=O)C4)[C@H]3CC[C@@]21C` (stereo partly drawn): 5.27% (inactive); for `CCCCCCCCCCCCCC(=O)OC(C)C`: 13.1% (inactive); for `COc1ccc2[nH]c(I)c(CCNC(C)=O)c2c1`: 14.7% (inactive) and -1.11% (inactive). Consider `O=[Si]=O`, for which the activity change, negative = inhibition was 10.7% (inactive). For the molecule `CCOC(=O)c1c(C)n(C)c2ccc(O)cc12`, the activity change, negative = inhibition is -6.15% (inactive) and 12.7% (inactive).

For `CO[C@H]1C(=O)[C@@]2(C)[C@H]([C@@H](OC(=O)c3ccccc3)[C@@]3(O)C[C@H](OC(=O)[C@H](O)[C@@H](NC(=O)OC(C)(C)C)c4ccccc4)C(C)=C1C3(C)C)[C@]1(OC(C)=O)CO[C@@H]1C[C@H]2OC`, the activity change, negative = inhibition was -82.6% (active). The same measure for `C/C(=C(/CCO)SSCC1CCCO1)N(C=O)Cc1cnc(C)nc1N` (stereo not drawn): 15% (inactive); for `CC(=O)c1ccc(NS(C)(=O)=O)c(Oc2ccc(F)cc2F)c1`: 22.3% (inactive). As for `CC(CSC(=O)c1ccccc1)C(=O)N1C[C@@H](Sc2ccccc2)C[C@H]1C(=O)O` (stereo partly drawn), the activity change, negative = inhibition was 5.4% (inactive).

Turning to `O=C(O)c1cc(=O)c2cccc(O)c2[nH]1`, the activity change, negative = inhibition was -75.2% (active). The same measure for `CN(C)Cc1c(C(=O)NCCOc2ccc(C(=O)NO)cc2)oc2ccccc12`: -78.9% (active); for `CC(C)(C(=O)NCC(F)(F)C(F)(F)F)C(=O)N[C@@H]1C(=O)Nc2ccccc2-c2ccccc21`: -88.1% (active); for `NC(=O)NCCCC(N)C(=O)O` (stereo not drawn): 15% (inactive). The same measure for `COc1c(O)cccc1O`: 9.75% (inactive). The same measure for `N#C/C(=C/c1ccc(O)c(O)c1)C(=O)NCCCc1ccccc1`: -10.8% (inactive).

In the case of `O=C(O)c1cc(=O)c2ccccc2[nH]1`, the activity change, negative = inhibition was 7.07% (inactive). The same measure for `CC(=O)O[C@H]1C(=O)[C@@]2(C)C([C@H](OC(=O)c3ccccc3)[C@]3(O)C[C@H](OC(=O)[C@H](O)[C@@H](NC(=O)c4ccccc4)c4ccccc4)C(C)=C1C3(C)C)[C@]1(OC(C)=O)CO[C@@H]1C[C@@H]2O` (stereo partly drawn): -86.6% (active) and -77.4% (active); for `CC(C)(C)c1[nH]cnc1/C=c1\[nH]c(=O)/c(=C/c2ccccc2)[nH]c1=O`: -85.5% (active); for `[O-][NH2+]c1ccc(O)c2ncccc12`: -71.9% (active) and -84.8% (active). The same measure for `C1=C(CN2CCOCC2)COc2c1cccc2OCC1CNCCO1` (stereo not drawn): 2.39% (inactive); for `C=C1CC[C@H](O)C/C1=C/C=C1\CCC[C@]2(C)[C@@H]([C@H](C)CC[C@@H](O)C(C)(C)O)CC[C@@H]12`: 1.97% (inactive).

Turning to `CN(C)CCCc1cc(C(=O)Nc2ccc(-c3ccncc3)cc2)ccc1O`, the activity change, negative = inhibition is 4.74% (inactive). Turning to `CC[C@@H](C(=O)O)[C@@H]1O[C@@H]([C@@H](C)[C@H](O)[C@H](C)C(=O)[C@H](CC)[C@H]2O[C@]3(C=C[C@@H](O)[C@]4(CC[C@@](C)(C5CC[C@](O)(CC)[C@H](C)O5)O4)O3)[C@H](C)C[C@@H]2C)[C@@H](C)C[C@H]1C` (stereo partly drawn), the activity change, negative = inhibition is -82.4% (active). The same measure for `CC(=O)[C@@]1(O)CCC2C3C[C@H](C)C4=CC(=O)C=CC4(C)[C@@]3(F)[C@@H](O)C[C@@]21C` (stereo partly drawn): 10% (inactive) and 7.34% (inactive); for `O=C1C(=O)C(C2CCC(c3ccc(Cl)cc3)CC2)C(=O)c2ccccc21` (stereo not drawn): -68.3% (inactive) and -68.8% (inactive). The same measure for `Cc1cn(C2CC(N=[N+]=[N-])C(CO)O2)c(=O)[nH]c1=O` (stereo not drawn): 10.1% (inactive); for `C=CCn1c(=O)n([C@@H]2O[C@H](CO)[C@@H](O)[C@H]2O)c2nc(N)[nH]c(=O)c21`: -1.47% (inactive). The same measure for `CC[C@H](Nc1ncnc2nc[nH]c12)c1nc2cccc(F)c2c(=O)n1-c1ccccc1`: 0.609% (inactive); for `O=C1[C@@H]2[C@H]3CC[C@H](C3)[C@@H]2C(=O)N1CCCCN1CCN(c2ncccn2)CC1`: 8.23% (inactive). Turning to `COC(=O)[C@H](CC(C)C)NC(=O)[C@@H](N)CC(C)C`, the activity change, negative = inhibition was 4.82% (inactive). The same measure for `CCCn1c(=O)c2[nH]cnc2n(-c2ccc(Cl)cc2)c1=O`: 15.7% (inactive) and 11% (inactive); for `NC(=O)C(c1ccccc1)(c1ccc(F)cc1)c1ccc(F)cc1`: 1.76% (inactive).

Regarding `Cc1ccc2c(Br)cc(Br)c(OC(=O)c3ccccc3)c2n1`, the activity change, negative = inhibition is -89.9% (active). The same measure for `C(=N\NC1=NCCN1)/c1c2ccccc2c(/C=N/NC2=NCCN2)c2ccccc12`: -58.3% (inactive); for `S=c1ccss1`: 1.03% (inactive). With `CC[C@@H](C(=O)[C@@H](C)[C@@H](O)[C@H](C)[C@@H]1O[C@@H]([C@@H](CC)C(=O)O)CC[C@@H]1C)[C@H]1OC2(C=C[C@@H](O)[C@]3(CC[C@@](C)(C4CC[C@](O)(CC)[C@H](C)O4)O3)O2)[C@H](C)C[C@@H]1C` (stereo partly drawn), the activity change, negative = inhibition was -90.6% (active). The same measure for `CN([NH2+][O-])C(=O)N[C@@H]1[C@@H](O)[C@H](O)[C@@H](CO)O[C@@H]1O`: -1.36% (inactive); for `O=c1cc(O)c(Cl)c[nH]1`: 4.32% (inactive); for `CC(C)c1nc(CN(C)C(=O)N[C@@H](CCN2CCOCC2)C(=O)N[C@H](CC[C@H](Cc2ccccc2)NC(=O)OCc2cncs2)Cc2ccccc2)cs1`: -16.7% (inactive). The same measure for `COc1cccc2c1C(=O)c1c(O)c3c(c(O)c1C2=O)C[C@@](O)(C(C)=O)C[C@@H]3OC1CC(N)C(O)C(C)O1` (stereo partly drawn): -89.8% (active); for `C[C@]12CC[C@H](O)CC1=CCC1C2CC[C@]2(C)C(n3cnc4ccccc43)=CCC12` (stereo partly drawn): -67.5% (inactive).

With `CC(C)(C)n1nc(-c2cccc3ccccc23)c2c(N)ncnc21`, the activity change, negative = inhibition was -64.8% (inactive) and -76.3% (active). The same measure for `Cn1ccc2cc(NC(=O)Nc3cccnc3)ccc21`: 22.9% (inactive) and -13.9% (inactive). The same measure for `Brc1c(Br)c(Br)c2n[nH]nc2c1Br`: 5.07% (inactive) and 22.5% (inactive); for `C[C@H](Cn1cnc2c(N)ncnc21)OCP(=O)(O)O`: 8.95% (inactive); for `C[C@H]1[C@H](C)CC[C@]2(C(=O)O)CC[C@]3(C)C(=CC[C@@H]4[C@@]5(C)CC[C@H](O)C(C)(C)[C@@H]5CC[C@]43C)[C@H]12`: -76.6% (active). The same measure for `C[C@]12CC[C@H]3[C@@H](CCC4=CC(=O)CC[C@@]43C)[C@@H]1CC[C@@H]2C(=O)CO`: -83.1% (active).

As for `O=C(N[C@H]1CCN(C(=O)c2cc(C(F)(F)F)cc(C(F)(F)F)c2)[C@H](Cc2ccc(Cl)cc2)C1)c1ccnc2ccccc12`, the activity change, negative = inhibition was 25.3% (inactive). The same measure for `Fc1ccc2c(CCNCc3cccc(OCC(F)(F)C(F)F)c3)c[nH]c2c1`: 38.3% (inactive); for `CS(=O)(=O)c1ccc(C(O)[C@H](CF)NC(=O)C(Cl)Cl)cc1` (stereo partly drawn): -54.7% (inactive) and -27.8% (inactive); for `CC(C)c1cc(-c2n[nH]c(=O)n2-c2ccc3c(ccn3C)c2)c(O)cc1O`: -82.8% (active). The same measure for `CNc1ncnc2c1ncn2[C@@H]1O[C@H](CO)[C@@H](O)[C@H]1O`: 13.6% (inactive); for `NCC(=O)CCC(=O)OCc1ccccc1`: 16.4% (inactive). With `OCCN1C[C@@H](O)[C@@H](O)C(O)C1CO` (stereo partly drawn), the activity change, negative = inhibition was 10.9% (inactive). The same measure for `COc1ccc2c(c1)OCC(Cc1ccc(OC)c(OC)c1)C2=O` (stereo not drawn): -1.15% (inactive).
